According to PubChem BioAssay AID1117361 (Southern Research Institute, 2015):
About 900 (25%) of roughly 3,600 compounds were called active. No rule for the calls is given here. Not all results are given here. Results with a measured potency or affinity are listed apart.

What follows are compounds tested against Protein Tat (Human immunodeficiency virus type 1 group M subtype B (isolate HXB2)) (UniProt P04608) (assay: HIV-1 Tat–TAR interaction blockers – biochemical, fluorescence polarization, FAM-labeled TAR RNA, counter-screen for Vif-APOBEC3G degradation inhibitor project, dose response (AID 1117361)). Details: Tat-TAR RNA binding; series mostly up to 100 µM.

Structure (SMILES)	outcome
CCC(C)N1CC23C=CC(O2)C(C(=O)OC)C3C1=O (configuration not stated)	inactive
COCC(=O)Nc1sc2c(c1C(=O)OC)C(C(=O)OC)CC2 (configuration not stated)	inactive
CCOC(=O)C1=C(Cc2ccc(Cl)cc2)C(=O)c2ccccc2C1=O	inactive
CCOC(=O)c1c2c(n(Cc3ccccc3)c1C)C(=O)C(=O)c1ccccc1-2	inactive
COc1c(F)c(F)c(C(=O)Nc2ccccc2N2CCN(C(C)=O)CC2)c(F)c1F	inactive
O=C(Nc1ccccc1N1CCCCC1)c1ccccc1F	inactive
COc1ccc(S(=O)(=O)N(C(C)=O)c2ccc3oc(=O)sc3c2)cc1	inactive
O=C1C(Cl)=C(Oc2ccccc2)C(=O)c2ccccc21	inactive
CC(OC(=O)c1cccc(O)c1)C(=O)N(C)Cc1ccccc1 (configuration not stated)	inactive
CC(=O)Nc1ccc(NC(=O)c2sc3nc4c(c(-c5ccc(C)cc5)c3c2N)CCC4)cc1	inactive
CSc1ncccc1C(=O)NCc1nnc2ccccn12	inactive
O=C(Cn1c(NCCO)nc2ccccc21)NCC(F)(F)F	inactive
O=C(CSc1nnc(CN2CCCCC2)n1-c1ccccc1)c1ccc2c(c1)OCO2	inactive
CC(NC(=O)c1ccco1)C(=O)N1CCc2ccccc2C1 (configuration not stated)	inactive
O=C(CN(C1CCCCC1)C1CCCCC1)N1CCc2ccccc2C1	inactive
Cc1ccc([C@H]2C(C(=O)O)=CC[C@@H](c3cccc(Cl)c3)N2S(=O)(=O)c2ccc(C)cc2)cc1	inactive
COc1ccccc1-n1nnnc1SCC(=O)Nc1cc(C)on1	inactive
O=c1cc2oc3cc(O)c(O)cc3c(-c3ccccc3O)c-2cc1O	inactive
OC(CN1CCCCC1)CN1CCCCC1	inactive
CS(=O)(=O)N(CC(=O)N1CCN(Cc2ccccc2)CC1)c1ccc2c(c1)OCCO2	inactive
C[C@H](NC(=O)OCc1ccccc1)C(=O)NNC(=O)[C@H](C)NC(=O)OCc1ccccc1	inactive
CSCCC(CO)NC(=O)OCc1ccccc1 (configuration not stated)	inactive
O=C(Nc1nnc(C2CC2)o1)c1ccc(S(=O)(=O)N2CCCc3ccccc32)cc1	inactive
Cc1ccc(N2CC(NC(=O)N3CCN(C(=O)c4ccco4)CC3)CC2=O)cc1 (configuration not stated)	inactive
CSc1ccc(C2Nc3ccccc3-c3cc(C)nn32)cc1 (configuration not stated)	inactive
COc1ccc(S(=O)(=O)Nc2ccc3c(c2)OCO3)cc1C	inactive

Structure (SMILES)	outcome
O=S(=O)(Nc1ccc2c(c1)OCCO2)c1cnc[nH]1	inactive
O=C(Nc1ccc2c(c1)OCO2)c1cccc(S(=O)(=O)N2CCCC2)c1	inactive
O=C(CCc1ccc(S(=O)(=O)NCCc2ccccc2)cc1)Nc1ccc2c(c1)OCO2	inactive
CS(=O)(=O)N1CCCCC1CCN1CCCCC1 (configuration not stated)	inactive
CC1(C)CC(=O)C(C2NCCc3ccccc32)=C(O)C1 (configuration not stated)	inactive
CCN(CC)CC(=O)Nc1nn(-c2ccccc2)nc1C(N)=O	inactive
Cc1ccc(S(=O)(=O)n2cnc3ccccc32)c(C)c1	inactive
CCCCNC(=O)c1c(O)c2cccc3c2n(c1=O)CCC3	inactive
N#CC1(c2ccc(NC(=O)c3ccccc3F)cc2)CCCC1	inactive
CCCCCn1c(CN2CCN(c3cc(Cl)ccc3C)CC2)nc2c1c(=O)[nH]c(=O)n2C	inactive
CCOc1c(OC)cccc1C1CC(=O)Nc2cc3c(cc21)OCCO3 (configuration not stated)	inactive
CCc1ccccc1N(CC)C(=O)CCc1nc(-c2ccc(C)cc2)no1	inactive
NS(=O)(=O)c1ccc(NC(=O)COC(=O)CC2Sc3ccccc3NC2=O)cc1 (configuration not stated)	inactive
COc1cc(C(C2C(=O)CC(C)(C)CC2=O)C2C(=O)CC(C)(C)CC2=O)cc(OC)c1OC	inactive
O=C(Nc1cc(Cl)ccc1Oc1ccccc1)c1cnccn1	inactive
Cc1cn(C2CCCCO2)c(=O)[nH]c1=O (configuration not stated)	inactive
CN(C)NC1CCS(=O)(=O)C1 (configuration not stated)	inactive
O=C(Cn1cnc2c(nnn2Cc2ccc(F)cc2)c1=O)NCc1ccco1	inactive
Cn1nnnc1SCC(=O)NCc1ccco1	inactive
COc1ccc2c(c1OC)C(=O)OC2Nc1nc(-c2cc3cc([N+](=O)[O-])ccc3oc2=O)cs1 (configuration not stated)	inactive
CCOc1ccc(CCNC(=O)C2CC(C)=CCC2C(=O)O)cc1OCC (configuration not stated)	inactive
CCC(Sc1nc2cc(OC)c(OC)cc2c(=O)n1Cc1ccco1)C(=O)NCCOC (configuration not stated)	inactive
COc1ccc2c(=O)c3c(=O)n(-c4ccc(C)cc4)c(-c4ccccc4)nc3oc2c1	inactive
CCN1/C(=C(\O)c2ccccc2)C(=O)c2ccccc2S1(=O)=O	inactive
COc1ccc(C2C(C#N)=C(N)Oc3n[nH]c(C)c32)cc1Cn1nnc2ccccc21 (configuration not stated)	inactive
NC(=O)C1CCN(C(=O)C23CC4CC(CC(C4)C2)C3)CC1	inactive
